Screening results as filed in PubChem.
Compounds with a hit are over-represented: about 6.2% of the library has one in this group of screens.
KB-V1 MDR tox: KB-V1 MDR subline cytotoxicity | KB-V1 MDR cells viability, CellTiter-Glo, 72 h | Potency, µM (series often up to 46.1 µM), hits mostly cytotoxic | actives 3.4% (n = 400,000); note: nearly all actives have a fitted effect of over 60% in size
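KB-V1, DMEM (no phenol red) + 10% FBS; cpd pin-transferred, titration series; 72 h, 37 degrees C; CellTiter-Glo, luminescence. Data normalized, curve-fit.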
KB-3-1 tox: kills parental KB-3-1 adenocarcinoma cells; KB-3-1 viability, CellTiter-Glo ATP luminescence, 72 h; actives 1.4% (n = 400,000); Potency, µM (series often up to 46.1 µM), most hits filed as cytotoxic; note: nearly all actives have a fitted effect of over 60% in size
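Using CellTiter-Glo luminescence, growth of non-resistant KB-3-1 adenocarcinoma cells is assessed 72 h after pin-tool compound addition at 37 °C. Normalized responses across the concentration series yield fitted curves.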
HT1080 IDH1KD tx: toxicity to HT-1080 IDH1 knockdown cells (counter line). Potency, µM (titrated, usually from 46.1 µM), most hits filed as cytotoxic. AID 686971. actives 2% (n = 360,000). HT-1080 IDH1 knockdown viability, ATP luminescence, 48 h
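Viability of IDH1-knockdown HT-1080 fibrosarcoma cells was assessed by CellTiter-Glo after 48 h at 37 °C with titrated compound; concentration-effect curves were classified by fit quality and response size.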
ATXN2 expr inh: ATXN2 expression inhibition; Potency, µM (top dose mostly 57 µM), usual class: inhibitors; actives 0.72% (n = 360,000); HEK-293 ATXN2-luciferase reporter, luminescence, 24 h; note: nearly all actives have a fitted effect of over 55% in size
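qHTS (up to 57 uM final) was run with 24 h compound exposure of reporter cells at 37 °C. Each well was multiplexed: SteadyGlo luminescence measured ATXN2-luciferase expression after a fluorogenic Gly-Phe-AFC viability readout (25 uM final).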
HT1080NT lethal: kills 2HG-producing HT-1080-NT fibrosarcoma cells | HT-1080-NT fibrosarcoma viability, CellTiter-Glo ATP luminescence, 48 h | Potency, µM (titrated, usually from 46.1 µM), usual class: cytotoxic | actives 1.6% (n = 360,000) | AID 686970;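 note: NT is the 2HG producing partner of a matched IDH1 knockdown line; nearly all actives have a fitted effect of over 55% in size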
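Read-out is CellTiter-Glo luminescence after 10 minutes at room temperature, following 48 hours' compound treatment of HT-1080-NT cells (750 cells/well, RPMI, 5% FBS, 37 degrees C).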
ATXN viability: cell viability loss in ATXN counter-screen; AID 651635; actives 0.49% (n = 400,000); Potency, µM (titrated, usually from 56.7 µM), hits mostly cytotoxic; S2 cells (HEK-293 line with an ATXN2-luciferase reporter) viability, CellTiter-Fluor protease fluorescence, 24 h; note: nearly all actives have a fitted effect of over 40% in size
Numbers stand for hits; i = inactive; ? = inconclusive; nt = no result shown; ! = a repeat was not active; [ ] = remark or other dose. Calls come from the whole dose curve; as a rule, active = well fitted curve in the direction sought with a large enough effect; inconclusive = small, poorly fitted or top-dose-only effect, or another doubt; inactive = no such curve, though single readings can be large; an effect the other way counts as inactive or inconclusive.

SMILES | KB-V1 MDR tox | KB-3-1 tox | HT1080 IDH1KD tx | ATXN2 expr inh | HT1080NT lethal | ATXN viability
CCOC(=O)c1[nH]c(C)c(C(=O)Nc2ccccc2F)c1C | 3.66µM | 2.31µM | ? | i | ? | i
COC(=O)c1c(NC(=O)CN2C(=O)NC3(CCCCC3C)C2=O)sc2c1CCC2 (stereo not given) | i | 10.3µM | ? | i | i | i
COCCn1c(=NC(=O)CSCC(=O)NC2CCCCC2)sc2cc(OC)ccc21 | 2.9µM | ? | i | i | i | i
O=C1CCc2cc(S(=O)(=O)Nc3ccc4c(c3)CCC4)ccc2N1 | i | i | nt | nt | nt | nt
Cc1cc(C)c2cc3c(N)c(C(=O)N4CCc5ccccc5C4)sc3nc2c1 | i | i | i | i | i | nt
Nc1cc(C(=O)O)c(N)c2c1C(=O)c1ccccc1C2=O | i | ? | ? | ? | ? | 14.1µM
CCOc1cccc(/C=N/Nc2ccc(S(=O)(=O)N(CC)CC)cn2)c1O | ? | i | 2.6µM | ? | ? | ?
COc1ccc(CCNc2nc(-c3ccc(OC)c(OC)c3)cc(C(F)(F)F)n2)cc1OC | i | ? | nt | ? | nt | ?
CCC(C(=O)Nc1cccc(Cl)c1C)n1nc(C)c2sc3ccccc3c2c1=O (stereo not given) | i | i | nt | nt | nt | nt
CCCCCCCCN1C(=O)[C@H](CC(=O)NCC23CC4CC(CC(C4)C2)C3)C[C@@]2(C(=O)OCC)CCCC=C12 | i | 16µM | i | i | i | i
Cc1ccc2[nH]c(=O)c(CN(Cc3nnnn3C3CCCC3)C3CCCCC3)cc2c1 | i | i | i | i | i | i
CC1CCN(S(=O)(=O)c2ccc(NC(=O)c3ccncc3)cc2)CC1 | ? | 16µM | ? | i | i | i
CCOC(=O)c1cnc2ccc(OC)cc2c1NCCc1ccc(OC)c(OC)c1 | ? | i | i | 28.2µM! | i | ?
Cc1cc(C)nc(N2CCCC(C(=O)Nc3nnc(C)s3)C2)n1 (stereo not given) | 18.4µM | i | i | i | i | i
CCN(CC)CCNC(=O)c1ccc(NC(=O)c2ccc(C(=O)c3ccccc3)cc2)cc1 | i | i | 20.6µM | ? | 20.6µM | i
C=C1C=C(C(F)F)n2ncc(C(=O)Nc3ccc(N(CC)CC)cc3)c2N1 | i | ? | nt | nt | nt | nt
C[C@@H]1CCC(=O)N(C[C@@H](C)CSc2ccc(Br)cc2)CC1 | ? | i | i | i | i | ?
CCOC(=O)Nc1ccc2c(c1)C(=NO)c1ccccc1-2 | 8.2µM | ? | i | i | i | ?
CCCS(=O)(=O)N1CC(=O)N(c2ccc(C)c(Cl)c2)C(C)(C(=O)NC2CCCCCC2)C1 (stereo not given) | i | i | nt | nt | nt | nt
COc1ccc(N(CC(=O)NCCSCc2ccccc2C)S(=O)(=O)c2ccccc2)cc1 | 15µM | ? | ? | i | ? | i
COc1cc(NC(=O)C(NS(=O)(=O)c2ccc3c(c2)CCCC(=O)N3)C(C)C)cc(OC)c1 (stereo not given) | i | i | nt | i | nt | i
O=C(NCc1ccccc1)c1cccc(NC(=O)c2ccco2)c1 | 8.2µM | 10µM | 4.1µM | i | ? | i
Cc1cc(C)c2c(CC(=O)Nc3ccc(S(=O)(=O)Nc4ncccn4)cc3)coc2c1 | i | i | nt | i | nt | i
Cc1ccc(N=C2NC(=O)/C(=C/c3cccn3C)S2)c(C)c1 | 23.1µM | i | i | i | i | ?
Cc1cc(=O)[nH]c(SCCCOc2ccc(F)cc2)n1 | 18µM | i | i | i | i | i
NC1=NC(=Nc2ccc(Cl)cc2)c2ccccc21 | i | i | ? | i[11.3 µM] | i | i
CCN1CCN(C(c2ccc(SC)cc2)c2c(O)cc(C)n(Cc3ccco3)c2=O)CC1 (stereo not given) | i | i | nt | nt | nt | nt
CC1=C(CO)C(=O)OC([C@@H](C)C2CC[C@H]3C4C[C@H]5O[C@]56[C@@H](O)C=CC(=O)[C@]6(C)C4CC[C@]23C)C1 (stereo not given in full) | 13µM | ? | 18µM | 3.2µM | 21µM | 5.6µM
Cc1c(C(=O)NCCc2ccncc2)cnn1-c1nccc(-c2ccccc2C(F)(F)F)n1 | nt | nt | nt | nt | nt | i
Cc1oc(-c2ccc(Cl)cc2)nc1CS(=O)CC(=O)NCCCN1CC(C)CC(C)C1 (stereo not given) | i | i | ? | i | 16.4µM | i
